In PubChem BioAssay (Tox21):
Values without a mark were called inactive. Results filed as inconclusive are left out. A call without a number means that no potency is given here. The source made the active and inactive calls. Unless noted, the call rests on the fitted dose curve; in most records, active means well fitted curve in the direction sought with a large enough effect in the repeat runs; inconclusive means weak or mixed curves; inactive means no such curve, though single readings can be large; an effect the other way counts as inactive or inconclusive.

Key:
[1] = qHTS assay for small molecule agonists of the p53 signaling pathway (AID 651631; calls by dose curve; further: nearly all actives have a fitted effect of over 15% in size)
Procedure, shortened: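 Read-out is beta-lactamase FRET fluorescence measured 2 h after substrate addition at room temperature, in HCT-116 cells with a p53 response element-driven reporter exposed to compounds for 16 h at 37 °C.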

[2] = qHTS assay for small molecule agonists of the p53 signaling pathway - cell viability (AID 651633; calls by dose curve;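 further: p53RE-bla HCT reporter cells with a stable beta-lactamase p53 reporter; series mostly up to about 83 µM; nearly all actives have a fitted effect of over 30% in size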)
Procedure, shortened: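 p53RE-bla cells were treated with compound for 16 hours at 37 C. Cytotoxicity was then measured as CellTiter-Glo luminescence after 30 min at room temperature.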

[3] = qHTS assay for small molecules that induce genotoxicity in human embryonic kidney cells expressing luciferase-tagged ATAD5 - cell viability (AID 651634; calls by dose curve; further: nearly all actives have a fitted effect of over 25% in size)
Procedure, shortened: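 Live-cell protease activity (CellTiter-Fluor, fluorescence) indicates viability. HEK293T cells with luciferase-tagged ATAD5; 15.5 hr compound treatment at 37C.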

[4] = qHTS assay for small molecule disruptors of the mitochondrial membrane potential - cell viability (AID 720634; calls by dose curve;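 further: human HepG2 liver cancer cells; series mostly up to about 83 µM; nearly all actives have a fitted effect of over 20% in size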)
Procedure, shortened: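 Human hepatoma HepG2 cells were treated for 1 hr with test chemicals, then given m-MPI dye and CellTiter-Glo. Cell viability reflects luminescence proportional to cellular ATP.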

[5] = qHTS assay to test for compound auto fluorescence at 590 nm (red) in HepG2 cells (AID 720674)
Procedure, shortened: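 Seeding: 2,000 HepG2 cells/well, MEM/10% FBS, overnight 37 C. Dosing: compound vs DMSO. Incubation: 1 hr, 37 C, 5% CO2. Read: fluorescence 540 ex/590 em, Rose Bengal sodium as red reference.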

[6] = qHTS assay to test for compound auto fluorescence at 535 nm (green) in HepG2 cells (AID 720675)
[7] = qHTS assay to test for compound auto fluorescence at 460 nm (blue) in HEK293 cells (AID 720678)
Procedure, shortened: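 Blue-channel (Ex/Em 405/460 nm) intensity measured in HEK293 cultures after overnight compound exposure at 37C; signal expressed relative to triamterene. Cells plated 2,000 per well in 10% dialyzed FBS medium and allowed 4-5 hr to attach.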

[8] = qHTS assay to test for compound auto fluorescence at 590 nm (red) in HEK293 cells (AID 720679)
Procedure, shortened: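 Red-channel autofluorescence (Ex/Em 540/590 nm; Rose Bengal sodium reference) was measured after overnight 37C, 5% CO2 exposure of attached HEK293 cells, 2,000 per well in medium with 10% dialyzed FBS.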

[9] = qHTS assay to test for compound auto fluorescence at 535 nm (green) in HEK293 cells (AID 720680)
[10] = qHTS assay to test for compound auto fluorescence at 460 nm (blue) in HEK293 cell free culture (AID 720681)
Procedure, shortened: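 Compounds were added to cell-free DMEM with 10% FBS and fluorescence read directly. The blue channel used 405 nm excitation and 460 nm emission, with triamterene as the reference fluorophore.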

[11] = qHTS assay to test for compound auto fluorescence at 535 nm (green) in HEK293 cell free culture (AID 720682)
Procedure, shortened: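 Fluorescein serves as the green reference fluorophore; each compound's intrinsic emission at 535 nm (excitation 485 nm) is reported as an equivalent amount of that dye, measured in serum-containing DMEM without cells.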

[12] = qHTS assay to test for compound auto fluorescence at 590 nm (red) in HEK293 cell free culture (AID 720683)
Procedure, shortened: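 Cell-free wells of DMEM with 10% FBS received compound, and intrinsic fluorescence was read at excitation/emission 540/590 nm. Values expressed as equivalence to Rose Bengal sodium.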

[13] = qHTS assay to test for compound auto fluorescence at 590 nm (red) in HepG2 cell free culture (AID 720684)
Procedure, shortened: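 Compounds are added to culture medium (MEM, 10% FBS) lacking cells, then fluorescence is read at excitation 540 nm, emission 590 nm, with Rose Bengal sodium as the equivalency standard.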

[14] = qHTS assay to test for compound auto fluorescence at 460 nm (blue) in HepG2 cell free culture (AID 720685)
Procedure, shortened: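 Compound (23 nL) or DMSO pinned into cell-free MEM with 10% FBS; blue fluorescence read at 405/460 nm excitation/emission, expressed as auto-fluorescence equivalency to triamterene.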

[15] = qHTS assay to test for compound auto fluorescence at 460 nm (blue) in HepG2 cells (AID 720687)
Procedure, shortened: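 HepG2 cells in MEM with 10% FBS, attached overnight at 37 C, were exposed to compound or DMSO for 1 hr at 37 C, 5% CO2. Blue fluorescence was read at 405/460 nm, with triamterene as reference fluorophore.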

[16] = qHTS assay for small molecule disruptors of the mitochondrial membrane potential (AID 720635); further: potency means the concentration at half of the fitted maximal effect
Procedure, shortened: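 HepG2 cells exposed to compound 1 hr at 37C, then Mito-MPS dye 30 min. Ratio read of aggregate (540/590 nm) versus monomer (490/535 nm) fluorescence.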

[17] = qHTS assay to test for compound auto fluorescence at 535 nm (green) in HepG2 cell free culture (AID 720686)
[18] = target: Glucocorticoid receptor (Homo sapiens) (UniProt P04150); experiment: qHTS assay to identify small molecule agonists of the glucocorticoid receptor (GR) signaling pathway (AID 720691; active means well fitted activation curve with a large enough effect in the signal ratio in the repeat runs, not every such curve was filed as active; the % refers to the signal ratio)
Chain of Glucocorticoid receptor (Homo sapiens) (P04150 whole entry, looked up): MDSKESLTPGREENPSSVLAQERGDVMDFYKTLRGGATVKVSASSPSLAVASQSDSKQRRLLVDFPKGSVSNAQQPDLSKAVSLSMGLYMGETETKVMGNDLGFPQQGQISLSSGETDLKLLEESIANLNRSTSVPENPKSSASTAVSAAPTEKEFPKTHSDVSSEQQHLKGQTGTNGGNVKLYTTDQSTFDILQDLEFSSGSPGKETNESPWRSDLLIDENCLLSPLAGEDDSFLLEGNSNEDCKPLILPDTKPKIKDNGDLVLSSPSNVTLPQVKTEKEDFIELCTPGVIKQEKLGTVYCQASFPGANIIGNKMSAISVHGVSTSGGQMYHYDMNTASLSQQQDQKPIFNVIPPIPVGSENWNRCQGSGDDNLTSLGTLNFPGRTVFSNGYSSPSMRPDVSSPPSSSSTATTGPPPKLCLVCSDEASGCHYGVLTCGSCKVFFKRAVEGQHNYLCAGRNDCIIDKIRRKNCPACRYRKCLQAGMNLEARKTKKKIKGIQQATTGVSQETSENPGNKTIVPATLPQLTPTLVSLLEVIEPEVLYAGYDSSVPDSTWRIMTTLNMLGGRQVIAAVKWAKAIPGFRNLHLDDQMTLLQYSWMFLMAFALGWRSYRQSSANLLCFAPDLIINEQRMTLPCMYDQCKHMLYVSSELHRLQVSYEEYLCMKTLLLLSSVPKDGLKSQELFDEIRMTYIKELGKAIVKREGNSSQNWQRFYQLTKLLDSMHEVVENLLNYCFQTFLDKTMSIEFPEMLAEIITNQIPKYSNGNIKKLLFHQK
Procedure, shortened: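 Beta-lactamase reporter activity, read as fluorescence intensity, was measured in GR-bla HeLa cells exposed to compounds for 18 h at 37 C and then loaded with LiveBLAzer B/G FRET substrate for 2 h at room temperature.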

[19] = target: Glucocorticoid receptor (Homo sapiens) (UniProt P04150); experiment: qHTS assay to identify small molecule antagonists of the glucocorticoid receptor (GR) signaling pathway (AID 720692; active means well fitted inhibition curve with a large enough effect in the signal ratio in the repeat runs, not every such curve was filed as active; the % refers to the signal ratio)
Procedure, shortened: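 Fluorescence from cleaved LiveBLAzer B/G FRET substrate reports GRE-driven beta-lactamase in HeLa cells; compounds are tested against 5 nM dexamethasone (final) over 18 h at 37 C, substrate incubation 2 h at room temperature.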

CCc1nnc(NS(=O)(=O)c2ccc(N)cc2)s1
Potency [1]: inactive
Potency [2]: inactive
Potency [3]: inactive
Potency [4]: inactive
outcome [5]: inactive
outcome [6]: inactive
outcome [7]: inactive
outcome [8]: inactive
outcome [9]: inactive
outcome [10]: inactive
outcome [11]: inactive
outcome [12]: inactive
outcome [13]: inactive
outcome [14]: inactive
outcome [15]: inactive

CN(C)CC[C@@H](c1ccc(Cl)cc1)c1ccccn1
Potency [1]: inactive
Potency [2]: inactive
Potency [3]: inactive
Potency [4]: inactive
Potency [16]: inactive
outcome [6]: inactive
outcome [7]: inactive
outcome [8]: inactive
outcome [9]: inactive
outcome [10]: inactive
outcome [11]: inactive
outcome [12]: inactive
outcome [13]: inactive
outcome [14]: inactive
outcome [17]: inactive
outcome [15]: inactive
Potency [18]: inactive
Potency [19]: inactive

CCCNC(C)C(=O)Nc1c(C)csc1C(=O)OC (stereo not given)
Potency [1]: inactive
Potency [2]: inactive
Potency [3]: inactive
Potency [4]: inactive
Potency [16]: inactive
fluorescence, relative to Rose Bengal [5]: 0.288% [at 18.6 µM]
fluorescence, % of triamterene [7]: -0.0757% [at 18.6 µM]
fluorescence, % of fluorescent control [8]: -0.0511% [at 18.6 µM]
fluorescence, % of fluorescein [9]: -0.0722% [at 18.6 µM]
fluorescence, % of fluorescent control [10]: -0.0092% [at 18.6 µM]
activity change [11]: -0.0482% [at 18.6 µM]
fluorescence, % of fluorescent control [12]: 0.0164% [at 18.6 µM]
fluorescence, % of Rose Bengal [13]: -0.056% [at 18.6 µM]
fluorescence, % of fluorescent control [14]: -0.0067% [at 18.6 µM]
fluorescence, % of fluorescent control [15]: 0.025% [at 18.6 µM]
Potency [18]: inactive
Potency [19]: inactive

COc1ccc(S(=O)(=O)Nc2nnc(CC(C)C)s2)cc1
Potency [1]: inactive
Potency [2]: inactive
Potency [4]: inactive
outcome [5]: inactive
outcome [6]: inactive
outcome [7]: inactive
outcome [9]: inactive
outcome [10]: inactive
outcome [11]: inactive
outcome [12]: inactive
outcome [13]: inactive
outcome [14]: inactive
outcome [17]: inactive
outcome [15]: inactive
Potency [18]: inactive
Potency [19]: inactive

O=S(=O)(O)C(F)(F)F
Potency [1]: inactive
Potency [3]: inactive
Potency [4]: inactive
outcome [5]: inactive
outcome [6]: inactive
outcome [7]: inactive
outcome [8]: inactive
outcome [9]: inactive
outcome [10]: inactive
outcome [11]: inactive
outcome [12]: inactive
outcome [13]: inactive
outcome [14]: inactive
outcome [15]: inactive
Potency [18]: inactive

CCN(CC)CCNC(=O)COc1ccc(Cl)cc1
Potency [1]: inactive
Potency [2]: inactive
Potency [3]: inactive
Potency [4]: inactive
outcome [5]: inactive
outcome [6]: inactive
outcome [7]: inactive
outcome [8]: inactive
outcome [9]: inactive
outcome [10]: inactive
outcome [11]: inactive
outcome [12]: inactive
outcome [13]: inactive
outcome [14]: inactive
Potency [18]: inactive
Potency [19]: inactive

Cc1ccc([N+](=O)[O-])cc1Cl
Potency [1]: inactive
Potency [2]: inactive
Potency [3]: inactive
Potency [4]: inactive
outcome [5]: inactive
outcome [6]: inactive
outcome [7]: inactive
outcome [9]: inactive
outcome [10]: inactive
outcome [11]: inactive
outcome [12]: inactive
outcome [13]: inactive
outcome [14]: inactive
outcome [17]: inactive
outcome [15]: inactive
Potency [18]: inactive
Potency [19]: inactive

CC(CNC1CCCCC1)OC(=O)c1ccccc1 (stereo not given)
Potency [1]: inactive
Potency [3]: inactive
Potency [4]: inactive
fluorescence, relative to Rose Bengal [5]: -0.352% [at 18.6 µM]
fluorescence, % of fluorescein control [6]: 0.0399% [at 18.6 µM]
fluorescence, % of triamterene [7]: 0.0231% [at 18.6 µM]
fluorescence, % of fluorescent control [8]: 0.178% [at 18.6 µM]
fluorescence, % of fluorescein [9]: 0.0598% [at 18.6 µM]
fluorescence, % of fluorescent control [10]: 0.0629% [at 18.6 µM]
activity change [11]: 0.0004% [at 18.6 µM]
fluorescence, % of fluorescent control [12]: -0.008% [at 18.6 µM]
fluorescence, % of Rose Bengal [13]: 0.136% [at 18.6 µM]
fluorescence, % of fluorescent control [15]: -0.124% [at 18.6 µM]
Potency [18]: inactive
Potency [19]: inactive

NC/C=C/C(=O)O
Potency [1]: inactive
Potency [2]: inactive
Potency [3]: inactive
Potency [4]: inactive
Potency [16]: inactive
outcome [7]: inactive
outcome [8]: inactive
outcome [9]: inactive
outcome [10]: inactive
outcome [11]: inactive
outcome [12]: inactive
outcome [13]: inactive
outcome [17]: inactive
outcome [15]: inactive
Potency [18]: inactive
Potency [19]: inactive

CC(C)(C)c1ccc(OC(=O)c2ccccc2O)cc1
Potency [1]: inactive
Potency [4]: inactive
Potency [16]: 24.3 µM (active)
outcome [5]: inactive
outcome [6]: inactive
outcome [7]: inactive
outcome [8]: inactive
outcome [9]: inactive
outcome [10]: inactive
outcome [11]: inactive
outcome [13]: inactive
outcome [17]: inactive
outcome [15]: inactive
Potency [18]: inactive
Potency [19]: inactive
